This is a sample that favours compounds with a hit; in the whole collection about 22% have one here.
Shiga inhibitor: Shiga toxin inhibition. Vero cells, Shiga toxin protein synthesis inhibition reporter. inhibition, % at 38.7 µM. 9.2% of 290,000 active. AID 2315; in the data active = inhibition mostly above about 28%, no sharp cut-off; inactive = mostly below about 43%; also: 0% is about no effect
LmPK inhibitor: blocks Leishmania mexicana pyruvate kinase activity; Potency, µM (doses to about 57.5 µM), for inactives: at the top dose activity change, negative = inhibition, usual class: inhibitors; purified LmPK, Kinase-Glo ATP luminescence, 1 h; 0.37% of 290,000 active; AID 1721; also: potency is read from the fitted curve at half-maximal effect; % is scaled to controls: 0 for no effect and ±100 for the full control effect
Target sequence (Q27686 whole entry, looked up): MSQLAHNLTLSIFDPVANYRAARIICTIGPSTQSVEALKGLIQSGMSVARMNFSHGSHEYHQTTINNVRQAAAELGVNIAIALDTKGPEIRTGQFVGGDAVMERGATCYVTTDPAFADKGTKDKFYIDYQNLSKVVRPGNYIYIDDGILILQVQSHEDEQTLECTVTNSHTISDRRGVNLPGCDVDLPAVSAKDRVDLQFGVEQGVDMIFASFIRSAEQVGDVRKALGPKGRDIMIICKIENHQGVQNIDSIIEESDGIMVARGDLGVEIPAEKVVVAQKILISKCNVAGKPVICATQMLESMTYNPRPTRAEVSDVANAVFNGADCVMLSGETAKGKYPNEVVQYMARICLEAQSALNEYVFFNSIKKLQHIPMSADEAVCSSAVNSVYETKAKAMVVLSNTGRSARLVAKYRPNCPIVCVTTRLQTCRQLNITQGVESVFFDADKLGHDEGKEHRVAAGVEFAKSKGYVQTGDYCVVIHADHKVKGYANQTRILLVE
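ATP generated from ADP (0.1 mM) and PEP (0.5 mM) by 0.1 nM LmPK over 1 h at room temperature (pH 7.2 imidazole buffer) was detected by coupled luciferase luminescence. Values were normalized to uninhibited and no-enzyme wells.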
Cycloheximide cs: counter-screen hit for Shiga toxin inhibitors, cycloheximide | cell reporter, cycloheximide protein synthesis inhibition counterscreen | max response, % | 12% of 300,000 active; in the data active = max response mostly above about 13%, no sharp cut-off; inactive = mostly below about 14%; also: read at 38.3 µM for the half of the compounds with a filed dose; 0% is about no effect
Pf growth 96h: inhibits malaria parasite growth, 96 h; P. falciparum luciferase reporter growth, 96 h; Potency, µM (doses to about 28.7 µM), inactives show at the top dose activity change, negative = inhibition, actives largely listed as inhibitors; 6.9% of 320,000 active; also: potency is read from the fitted curve at half-maximal effect; % is scaled to controls: 0 for no effect and ±100 for the full control effect
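Parasite growth measured via integrated firefly luciferase reporter in P. falciparum. Infected erythrocytes at 2% hematocrit, 0.05% parasitemia final were treated 96 hours at 37 C under 5% CO2, and luminescence was read.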
Pf growth 48h: P. falciparum growth inhibition at 48 hours (one generation); P. falciparum luciferase growth in erythrocytes, 48 h; Potency, µM (series often up to 28.7 µM), inactives show top-dose activity change, negative = inhibition, usual class: inhibitors; 5.9% of 310,000 active; AID 504832; also: potency is read from the fitted curve at half-maximal effect; % is scaled to controls: 0 for no effect and ±100 for the full control effect
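Erythrocytes infected with P. falciparum carrying an integrated firefly luciferase reporter (2% hematocrit, 0.1% parasitemia final) were exposed to compounds in RPMI 1640 with 0.5% Albumax at 37 C, 5% CO2. Growth inhibition was scored as reduced luminescence.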
* = called active by the depositor; i = inactive; ? = inconclusive; . = no result shown; ! = not confirmed by another sample; [ ] = dose if it differs, or a comment. Unless noted, calls follow the shape of the dose curve; as a rule, active = well fitted inhibition curve with a large enough effect; inconclusive = small, poorly fitted or top-dose-only effect, or another doubt; inactive = no such curve, though single readings can be large or run the other way.

SMILES | Shiga inhibitor | LmPK inhibitor | Cycloheximide cs | Pf growth 96h | Pf growth 48h
CCOc1ccc(OCCOc2ncnc3ccccc23)cc1 | 68 | -4% | 41* | 63% | 18%
CCn1c(SCC(=O)c2ccc(Cl)cc2)nnc1-c1cccs1 | 25 | -7% | 23 | -12% | .
O=C(NNC(=O)C1CC=CCC1)c1ccccc1Cl (centres undefined) | 58 | -2% | 20* | -24% | 41%
Cc1occc1-c1nnc(SCC(=O)NCC2CCCO2)n1C (centres undefined) | -12 | -11% | 0 | 2.3µM* | 14%
Cc1ccc(NC(=O)COC(=O)CNC(=O)c2ccc3ccccc3c2)c([N+](=O)[O-])c1 | -4 | 0% | -3 | -19% | 8%
COc1ccc(-c2[nH]ncc2CN(C)Cc2nonc2C)c(OC)c1 | -7 | 9% | 1 | 10µM* | 9%
CCn1cc(C(=O)O)c(=O)c2cc(F)c(N3CCNCC3)nc21 | . | . | . | 1.4µM* | 3.6µM*
CCOCCn1c(N2CCCC2)nc2c1c(=O)n(C)c(=O)n2C | 4 | 4% | -3 | 146% | 0%
CSc1nc2ccccc2c(=O)n1C1CCCCC1 | -14 | 0% | 11 | 1.5µM* | 8%
O=C(c1ccc(N2CCC3(CC2)OCCO3)c([N+](=O)[O-])c1)N1CCOCC1 | 69* | 0% | 21* | 0% | 41%
Cc1[nH]c2ccccc2c1N=Nc1cccc(C(=O)O)c1 | 108* | -2% | 58* | 36% | 168%
Cc1cc(C)cc(-n2c(C)c3c(C)nnc(C)c3c2C)c1 | -13 | 1% | -5 | ? | ?
c1cncc(-c2nc3ccccc3[nH]2)c1 | 71*! | -9% | 37*! | 0% | 72%
N#CC1=C(N)OC2=C(CN(Cc3ccccc3)C/C2=C\c2cccnc2)C1c1cccnc1 (centres undefined) | 1 | 1% | 7 | 22% | ?
CCn1c(C(=O)NC(C)c2ccc3c(c2)OCCO3)cc2sccc21 (centres undefined) | -12 | -3% | -1 | 1% | .
CCCCn1c(N)c(N(CC(C)C)C(=O)CSc2ccccc2C)c(=O)[nH]c1=O | . | . | . | ? | 2%
CC(=O)Nc1ccc(-c2csc(NNC(=O)c3ccccc3)n2)cc1 | 25 | 2% | 13 | -2% | 19%
CCOC(=O)CC(=O)CSc1ccc2nnc(-c3cccc(F)c3)n2n1 | -32 | 5% | -2 | 7% | 7.4µM*
O=C(CSc1nc2ccc([N+](=O)[O-])cc2[nH]1)NCCc1ccccc1 | -11 | 9% | -2 | 54% | ?
CCOCCCNC(=O)C(NC(=O)Cc1c[nH]c2ccccc12)c1ccccc1 (centres undefined) | 3 | 0% | -1 | 5% | -6%
C/C(N)=C(/C#N)C(=O)COC(=O)c1cc(C)n(-c2ccc(F)cc2)c1C | 96* | 2% | 72* | 3.3µM* | 8.3µM*
C#CCN(Cc1ccccc1)S(=O)(=O)C=C | . | . | . | 36% | 22%
COc1ccc(/C=C/C(=O)Nc2ccccc2)cc1OC | 127* | -8% | 36* | 191% | 240%
O=C(N/N=C/c1ccc(OC(=O)c2ccccc2)cc1)c1cccc(O)c1 | 39 | 6% | 33 | -13% | ?
CC1(c2ccccc2Br)NC(=O)N(CC(=O)NC2CCCCC2)C1=O (centres undefined) | . | . | . | 12µM* | ?
Cc1nn(-c2ccccc2)c(Cl)c1C(=O)OCC(=O)NCCc1ccccc1 | -10 | -7% | -3 | ? | -6%
COC(=O)N1C(C2CC2)=Cc2ccccc2C1CC(C)=O (centres undefined) | . | -5%[11.5 µM] | . | . | .
c1cc2c3c(cccc3c1)NC1(CCC3(CC1)Nc1cccc4cccc(c14)N3)N2 | 3 | -1% | -2 | 6.6µM* | 9.3µM*
O=C(c1cccs1)N(Cc1ccco1)C1CCS(=O)(=O)C1 (centres undefined) | 26 | 1% | -2 | 5.2µM* | 28%
CCN1CCN(C(=O)CN(c2ccc(F)cc2)S(=O)(=O)c2ccc(OC)c(OC)c2)CC1 | -24 | 1% | -2 | 6.6µM* | -21%
